tested on: Plasmodium falciparum; experiment: GSK_TCMDC: Inhibition of Plasmodium falciparum 3D7 in whole red blood cells, using parasite LDH activity as an index of growth. Test compounds present at 2uM; assay type: functional

Structure (SMILES)	Inhibition [%]
C[C@H](Cc1ccc(OCCNC[C@H](O)c2cccc(Cl)c2)cc1)NC[C@H](O)c1ccc(Cl)c(Cl)c1.O	83
N=C(N)NCCCN(Cc1ccccc1)c1ccc(Cl)cc1.O=S(=O)(O)O	100
NC(=O)c1cnc2cc(-c3ccncc3)cc(Nc3ccc(NC(=O)C4CCCCC4)cc3)c2c1	98
CS(=O)(=O)NCCCNCc1ccc(-c2ccc(-c3nc4cc(C(F)(F)F)ccc4[nH]3)s2)cc1.O=C(O)C(F)(F)F	99
CN(C)CCNC(=O)c1csc(Nc2ccc(Cl)c(Cl)c2)n1	100
C[C@H](Cc1ccc(OCCCCCOc2ccc(C[C@@H](C)NC[C@H](O)c3cccc(Cl)c3)cc2)cc1)NC[C@H](O)c1cccc(Cl)c1.Cl	99
Cc1[nH]c(C)c(-c2ccc(-c3ccc(OC(F)(F)F)cc3)cc2)c(=O)c1Cl	98
Cc1nc2c(=O)sc3ccccc3c2n1Cc1ccccc1	95
O=C(Nc1ccccc1)Nc1cccc(-c2nn3c(OCCN4CCCC4)cccc3c2-c2ccncc2)c1	100
CC(=O)N(C)/N=C/[C@H](CCc1ccccc1)NC(=O)[C@H](CC(C)C)NC(=O)c1cccc(OCCN2CCOCC2)c1	89
CCC(C)(C)n1c(C)cc2c3c(N)nc(N)nc3ccc21	97
C[C@H](Cc1ccc(CCc2ccc(C[C@@H](C)NC[C@H](O)c3cccc(Cl)c3)cc2)cc1)NC[C@H](O)c1cccc(Cl)c1.Cl	95
N#Cc1ccc(N[C@@H](CC2CCCCC2)C(=O)NCc2cc(F)c(F)cc2F)c2ccccc12.O=C(O)C(F)(F)F	94
COc1ccc2c(=O)c3ccc(OC)cc3[nH]c2c1	93
COc1ccc(-c2cccc(NC(=O)c3ccc(Cl)cc3)c2)cc1CN(C)CCN(C)C.O=C(O)C(F)(F)F	99
COc1ccc(CCn2c(=N)c(C(=O)NC3CCCC3)cc3c(=O)n4ccccc4nc32)cc1	99
CN1CCN(c2ccnc3ccc(NC(=O)Cc4ccc(Br)c5ccccc45)cc23)CC1	96
CC(C)CC(C)NC(=O)C1Cc2c([nH]c3ccc(F)cc23)C2(CCN(Cc3ccccc3)CC2)N1 (stereo unspecified)	97
Cn1nccc1C(=O)NCCNCc1cccc(-c2cccc(-c3nc4cc(C(F)(F)F)ccc4[nH]3)c2)c1.O=C(O)C(F)(F)F	100
Brc1ccc(Nc2nc(NCC3CCCO3)c3ccccc3n2)cc1 (stereo unspecified)	100
CCNc1nc(OCC(F)(F)F)nc(N(c2ccccc2)c2ccccc2)n1	100
OC(c1ccccc1)C1CN(CCc2ccccc2)CCC1(O)c1ccccc1 (stereo unspecified)	97
COc1ccc(F)cc1-c1ccc(C(=O)N2CCCN(c3ccc(C#N)cn3)CC2)cc1	99
O=C(Nc1ccc(CCNCc2ccccc2)cc1)Nc1ccc(OC(F)(F)F)cc1.O=C(O)C(F)(F)F	100
Cc1sc(CNCCCNc2cc(=O)c3ccccc3[nH]2)cc1Br	100
O=C(O)C(F)(F)F.c1ccc(CCNc2ccnc(Nc3ccc4[nH]nnc4c3)n2)cc1	100

Reference: ChEMBL document CHEMBL1157539, “Thousands of chemical starting points for antimalarial lead identification” (Nature, 2010)
